# The supplement of paper PMC10849652
# The full data set covers some 7,900 targets. This sample favours those with a hit. About 0.6% of all pairs of compound and target were hits. A number with no mark means an inactive call.
# Experiments:
# Assay in all cases: log2 fold change, soluble protein after heating vs DMSO (PISA); higher = thermal stabilisation; K562 cells, 10 uM, 30 min; active = over 0.2 and 3.5 SD of the protein, either way, in both replicates (recomputed)
# [1] = compound: C1=CC=C(C=C1)[C@H](COC2=CC3=C(C=C2)NC(=O)N3)NC(=O)C4=CC=CN(C4=O)CC5=CC(=C(C=C5)F)F
# Outline: (§1)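 K562 cells at 2×10^6 cells/mL were exposed to 10 μM compound for 30 min, then aliquots were heated for 3 min across 48°C-58°C, pooled, and extracted in PBS containing 0.5% NP-40 at 4°C. The supernatant after 21,000xg for 90 min was taken as soluble protein and measured by TMTpro 16plex LC-MS/MS with channel sums equalised. Thermal stability is reported relative to control samples, with values from duplicates. Fold changes are given on a log2 scale.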
# [2] = compound: CC1=C(SC2=C1C(=N[C@H](C3=NN=C(N32)C)CC(=O)N)C4=CC=C(C=C4)Cl)C
# Outline: as §1
# [3] = compound: CC1=C2C(=CC=C1)N=C(N(C2=O)C3=CC=CC=C3C)CN4C=NC5=C(N=CN=C54)N
# Outline: as §1
# [4] = compound: Cc1sc2c(c1C)C(c1ccc(Cl)cc1)=N[C@@H](CC(=O)OC(C)(C)C)c1nnc(C)n1-2
# Outline: as §1
# [5] = compound: c1ccc([C@@H]2C[C@H]2NC2CCNCC2)cc1
# Outline: as §1
# Sequence of UniProt Q92934 (Q92934 whole entry, looked up): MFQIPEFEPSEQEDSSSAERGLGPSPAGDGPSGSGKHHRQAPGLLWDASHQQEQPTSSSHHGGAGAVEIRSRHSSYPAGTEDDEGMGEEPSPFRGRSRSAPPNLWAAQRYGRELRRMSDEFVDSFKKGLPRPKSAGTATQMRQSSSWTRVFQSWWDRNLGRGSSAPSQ
# Sequence of UniProt P40616 (P40616 whole entry, looked up): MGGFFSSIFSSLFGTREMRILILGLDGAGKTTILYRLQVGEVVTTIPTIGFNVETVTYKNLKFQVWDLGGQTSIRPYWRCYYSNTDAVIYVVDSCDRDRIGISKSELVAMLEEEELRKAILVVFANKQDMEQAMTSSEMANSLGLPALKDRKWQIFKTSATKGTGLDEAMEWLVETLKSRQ
# Sequence of UniProt Q9Y587 (Q9Y587 whole entry, looked up): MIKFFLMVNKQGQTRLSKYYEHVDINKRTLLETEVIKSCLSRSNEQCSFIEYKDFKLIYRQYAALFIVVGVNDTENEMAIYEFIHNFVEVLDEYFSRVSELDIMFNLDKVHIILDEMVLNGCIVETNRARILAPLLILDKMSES
# Sequence of UniProt P78363 (P78363 whole entry, looked up): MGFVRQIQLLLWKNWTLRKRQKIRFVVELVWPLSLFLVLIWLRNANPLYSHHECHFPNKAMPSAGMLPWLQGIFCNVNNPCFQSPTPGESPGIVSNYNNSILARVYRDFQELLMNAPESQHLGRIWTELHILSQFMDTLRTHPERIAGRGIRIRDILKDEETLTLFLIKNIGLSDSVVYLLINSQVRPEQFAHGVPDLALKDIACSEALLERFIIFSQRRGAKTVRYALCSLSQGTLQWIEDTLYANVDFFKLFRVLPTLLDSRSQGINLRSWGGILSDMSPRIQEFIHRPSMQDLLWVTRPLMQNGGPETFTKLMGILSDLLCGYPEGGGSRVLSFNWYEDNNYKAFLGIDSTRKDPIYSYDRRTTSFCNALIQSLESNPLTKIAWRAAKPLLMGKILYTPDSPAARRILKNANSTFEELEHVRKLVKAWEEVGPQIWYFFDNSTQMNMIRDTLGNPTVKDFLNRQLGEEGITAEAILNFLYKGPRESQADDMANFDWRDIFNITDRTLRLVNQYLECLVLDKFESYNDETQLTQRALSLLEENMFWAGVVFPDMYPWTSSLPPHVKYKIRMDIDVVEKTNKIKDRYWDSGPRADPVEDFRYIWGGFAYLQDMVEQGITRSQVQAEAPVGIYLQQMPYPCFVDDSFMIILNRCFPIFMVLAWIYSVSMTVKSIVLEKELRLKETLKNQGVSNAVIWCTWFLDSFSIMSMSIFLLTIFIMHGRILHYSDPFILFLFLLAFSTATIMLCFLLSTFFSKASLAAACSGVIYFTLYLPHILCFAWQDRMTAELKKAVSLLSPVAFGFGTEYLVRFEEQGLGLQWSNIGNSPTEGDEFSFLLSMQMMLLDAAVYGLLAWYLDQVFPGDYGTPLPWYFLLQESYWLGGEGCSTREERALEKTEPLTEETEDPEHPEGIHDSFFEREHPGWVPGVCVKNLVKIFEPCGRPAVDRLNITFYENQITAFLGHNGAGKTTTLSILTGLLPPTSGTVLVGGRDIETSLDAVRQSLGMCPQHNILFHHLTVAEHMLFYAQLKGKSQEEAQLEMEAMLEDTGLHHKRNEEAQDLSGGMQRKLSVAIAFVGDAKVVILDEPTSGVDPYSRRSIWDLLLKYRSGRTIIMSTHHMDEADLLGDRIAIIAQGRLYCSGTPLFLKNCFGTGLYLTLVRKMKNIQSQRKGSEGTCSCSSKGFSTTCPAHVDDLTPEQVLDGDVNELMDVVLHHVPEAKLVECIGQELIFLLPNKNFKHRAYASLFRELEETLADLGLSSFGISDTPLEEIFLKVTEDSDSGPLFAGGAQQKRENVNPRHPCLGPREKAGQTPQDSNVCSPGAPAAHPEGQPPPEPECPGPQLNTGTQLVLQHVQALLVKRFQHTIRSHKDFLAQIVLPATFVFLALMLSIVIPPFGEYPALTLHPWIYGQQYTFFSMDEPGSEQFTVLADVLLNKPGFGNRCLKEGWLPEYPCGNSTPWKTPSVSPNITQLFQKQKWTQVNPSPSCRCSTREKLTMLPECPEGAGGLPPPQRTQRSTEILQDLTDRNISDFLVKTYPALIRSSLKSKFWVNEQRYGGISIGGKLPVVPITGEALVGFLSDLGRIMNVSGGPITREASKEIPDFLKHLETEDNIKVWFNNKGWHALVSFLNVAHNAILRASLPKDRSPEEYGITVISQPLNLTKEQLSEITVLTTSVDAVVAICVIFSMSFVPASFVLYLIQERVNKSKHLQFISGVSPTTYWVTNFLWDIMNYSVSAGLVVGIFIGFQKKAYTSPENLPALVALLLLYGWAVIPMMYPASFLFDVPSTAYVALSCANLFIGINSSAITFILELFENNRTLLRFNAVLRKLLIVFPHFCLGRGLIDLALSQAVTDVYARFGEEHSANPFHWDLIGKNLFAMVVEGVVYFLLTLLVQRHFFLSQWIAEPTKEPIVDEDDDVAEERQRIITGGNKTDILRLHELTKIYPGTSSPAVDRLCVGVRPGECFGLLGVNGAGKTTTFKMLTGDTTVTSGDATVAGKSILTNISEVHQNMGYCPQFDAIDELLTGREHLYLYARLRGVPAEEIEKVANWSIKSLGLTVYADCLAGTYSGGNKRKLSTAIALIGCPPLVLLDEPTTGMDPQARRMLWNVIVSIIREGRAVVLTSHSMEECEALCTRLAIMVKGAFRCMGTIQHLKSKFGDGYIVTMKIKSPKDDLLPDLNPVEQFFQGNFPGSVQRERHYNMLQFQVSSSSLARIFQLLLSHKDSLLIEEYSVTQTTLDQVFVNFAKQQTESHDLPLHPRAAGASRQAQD
# Sequence of UniProt Q8N6H7 (Q8N6H7 whole entry, looked up): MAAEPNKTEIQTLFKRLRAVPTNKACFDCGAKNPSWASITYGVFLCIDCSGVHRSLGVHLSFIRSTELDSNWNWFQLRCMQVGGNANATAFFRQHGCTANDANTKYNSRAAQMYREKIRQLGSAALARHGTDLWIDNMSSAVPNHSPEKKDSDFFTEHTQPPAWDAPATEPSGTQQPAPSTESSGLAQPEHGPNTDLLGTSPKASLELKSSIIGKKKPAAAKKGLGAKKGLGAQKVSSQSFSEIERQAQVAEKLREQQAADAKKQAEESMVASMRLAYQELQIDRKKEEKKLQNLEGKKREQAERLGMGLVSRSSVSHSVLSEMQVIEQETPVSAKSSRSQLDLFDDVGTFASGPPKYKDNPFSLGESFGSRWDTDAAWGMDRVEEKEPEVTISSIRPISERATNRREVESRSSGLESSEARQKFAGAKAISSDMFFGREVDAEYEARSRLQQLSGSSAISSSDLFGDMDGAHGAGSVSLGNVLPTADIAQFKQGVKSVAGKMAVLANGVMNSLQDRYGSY
# Sequence of UniProt Q9UNK9 (Q9UNK9 whole entry, looked up): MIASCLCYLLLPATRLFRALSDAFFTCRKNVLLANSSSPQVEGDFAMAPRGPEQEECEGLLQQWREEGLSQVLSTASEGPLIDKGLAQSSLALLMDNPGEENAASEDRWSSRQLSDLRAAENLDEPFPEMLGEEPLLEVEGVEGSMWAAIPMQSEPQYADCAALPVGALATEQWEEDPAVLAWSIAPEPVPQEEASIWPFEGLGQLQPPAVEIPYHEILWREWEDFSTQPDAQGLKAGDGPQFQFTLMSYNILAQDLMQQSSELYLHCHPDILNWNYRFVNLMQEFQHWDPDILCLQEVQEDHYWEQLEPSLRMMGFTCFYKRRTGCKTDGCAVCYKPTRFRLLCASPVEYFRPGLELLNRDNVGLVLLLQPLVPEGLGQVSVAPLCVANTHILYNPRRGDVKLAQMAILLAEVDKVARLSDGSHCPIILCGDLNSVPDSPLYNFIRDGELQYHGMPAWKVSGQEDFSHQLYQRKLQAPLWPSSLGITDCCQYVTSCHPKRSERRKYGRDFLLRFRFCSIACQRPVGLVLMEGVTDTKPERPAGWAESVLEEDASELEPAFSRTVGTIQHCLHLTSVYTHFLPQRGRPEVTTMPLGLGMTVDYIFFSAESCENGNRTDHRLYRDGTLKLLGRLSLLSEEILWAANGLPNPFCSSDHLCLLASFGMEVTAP
# Sequence of UniProt O95573 (O95573 whole entry, looked up): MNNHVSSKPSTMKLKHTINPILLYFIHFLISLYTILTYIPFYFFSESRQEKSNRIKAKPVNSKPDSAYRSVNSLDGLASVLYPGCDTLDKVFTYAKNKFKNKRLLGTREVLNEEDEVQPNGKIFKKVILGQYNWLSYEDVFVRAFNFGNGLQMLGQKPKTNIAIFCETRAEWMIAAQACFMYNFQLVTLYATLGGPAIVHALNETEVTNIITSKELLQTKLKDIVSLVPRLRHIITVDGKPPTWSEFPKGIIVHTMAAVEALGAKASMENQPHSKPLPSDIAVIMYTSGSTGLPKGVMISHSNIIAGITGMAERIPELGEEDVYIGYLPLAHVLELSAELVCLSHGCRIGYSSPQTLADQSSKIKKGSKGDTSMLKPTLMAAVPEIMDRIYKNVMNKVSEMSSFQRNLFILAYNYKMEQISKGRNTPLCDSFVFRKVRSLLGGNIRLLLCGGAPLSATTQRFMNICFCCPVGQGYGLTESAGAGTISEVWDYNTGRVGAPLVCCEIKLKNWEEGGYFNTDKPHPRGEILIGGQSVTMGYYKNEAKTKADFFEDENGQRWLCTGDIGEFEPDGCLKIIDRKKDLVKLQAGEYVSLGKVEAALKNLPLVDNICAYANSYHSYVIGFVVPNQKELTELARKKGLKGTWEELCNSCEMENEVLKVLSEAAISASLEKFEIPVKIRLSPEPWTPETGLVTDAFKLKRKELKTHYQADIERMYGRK
# Sequence of UniProt P54252 (P54252 whole entry, looked up): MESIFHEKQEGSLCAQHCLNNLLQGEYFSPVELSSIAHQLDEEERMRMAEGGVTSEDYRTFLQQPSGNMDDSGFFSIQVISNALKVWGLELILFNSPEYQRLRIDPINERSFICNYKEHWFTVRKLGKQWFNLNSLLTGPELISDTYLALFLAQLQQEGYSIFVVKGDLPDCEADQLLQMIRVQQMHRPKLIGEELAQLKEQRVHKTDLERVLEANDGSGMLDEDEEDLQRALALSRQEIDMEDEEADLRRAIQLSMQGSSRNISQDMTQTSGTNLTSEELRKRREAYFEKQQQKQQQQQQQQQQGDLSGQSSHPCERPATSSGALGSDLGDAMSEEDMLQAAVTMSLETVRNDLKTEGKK
Target,log2 fold change [1],log2 fold change [2],log2 fold change [3],log2 fold change [4],log2 fold change [5]
ATP5ME (UniProt P56385),0.028,0.117,0.007,-0.072,0.014
BCCIP (UniProt Q9P287),-0.044,-0.018,0,-0.037,-0.062
ARF4 (UniProt P18085),0,0.045,0.053,-0.082,-0.015
AAMP (UniProt Q13685),-0.015,-0.013,0.014,-0.032,0.021
ATXN3 isoform 1 (UniProt P54252),-0.012,0.001,0.118,-0.068,0
ATR (UniProt Q13535),-0.045,0.025,0.107,-0.022,-0.079
ARMC8 (UniProt Q8IUR7),0.05,-0.005,0,0.021,0.011
BRD8 isoform 2 (UniProt Q9H0E9),0.035,-0.091,0.167,0.046,0.038
AFDN isoform 5 (UniProt P55196),-0.04,0.055,0.069,-0.018,-0.023
ANK2 (UniProt Q01484),-0.019,0.058,0.071,0.159,0.02
B4GALNT1 (UniProt Q00973),-0.029,-0.068,-0.001,-0.102,-0.062
ALKBH4 (UniProt Q9NXW9),0.023,-0.063,-0.078,0.079,-0.033
AGRN (UniProt O00468),0.06,0.154,0.043,-0.038,0.028
ABCB6 (UniProt Q9NP58),0.001,0.003,0.05,-0.049,0.012
BRAF (UniProt P15056),-0.04,0.075,0.041,-0.018,-0.027
ACSL3 (UniProt O95573),-0.05,0.068,0.028,-0.014,-0.036
AMFR (UniProt Q9UKV5),-0.043,-0.004,0.023,0.024,-0.046
ACSM3 (UniProt Q53FZ2),-0.046,-0.051,0.091,-0.03,-0.029
ADH5 (UniProt P11766),0.026,0.024,0.025,-0.023,0.017
BAP1 (UniProt Q92560),-0.226,-0.123,-0.156,0.066,-0.037

Target,log2 fold change [1],log2 fold change [2],log2 fold change [3],log2 fold change [4],log2 fold change [5]
ABITRAM (UniProt Q9NX38),-0.037,0.145,0.032,-0.044,-0.016
ARL1 (UniProt P40616),-0.084,0.057,0.079,-0.1,-0.048
AGPS (UniProt O00116),-0.046,0.081,0.079,-0.031,-0.051
ANAPC2 (UniProt Q9UJX6),-0.017,0.016,-0.005,0.017,-0.049
ACTBL2 (UniProt Q562R1),-0.444,,-0.201,,
AFDN isoform 1 (UniProt P55196),0.038,-0.119,0.029,,0.177
ADD1 isoform 4 (UniProt P35611),-0.03,0.04,,,0.217
ACTR3B (UniProt Q9P1U1),,,-0.002,0.173,
ARRDC1 (UniProt Q8N5I2),0.005,-0.462 (active),-0.062,-0.1,-0.037
"BRAF, A0A2R8Y8E0",,,,0.162,
AGAP3 isoform 4 (UniProt Q96P47),-0.08,-0.023,,-0.006,0.05
AIF1 (UniProt P55008),-0.114,,0.04,,
AP4S1 (UniProt Q9Y587),-0.077,0.133,0.069,,0
BDH2 (UniProt Q9BUT1),-0.033,0.087,-0.213,,0.12
ARFGAP2 (UniProt Q8N6H7),-0.006,0.039,0.086,-0.033,0.006
BRMS1 (UniProt Q9HCU9),,,,-0.011,
ASB6 (UniProt Q9NWX5),-0.065,,0.178,,
AARSD1 (UniProt Q9BTE6),-0.081,-0.267,,,-0.068
ADD1 isoform 3 (UniProt P35611),0.01,-0.003,0,-0.014,0.024
ACVR1 (UniProt Q04771),,0.061,0.041,-0.218,0.072

Target,log2 fold change [1],log2 fold change [2],log2 fold change [3],log2 fold change [4],log2 fold change [5]
ARMC8 isoform 6 (UniProt Q8IUR7),0.053,,0.088,,
ANGEL1 (UniProt Q9UNK9),-0.256,,-0.172,-0.042,
AKNA (UniProt Q7Z591),,0.071,,,0.206
ALDH2 isoform 2 (UniProt P05091),-0.092,,0.379,0.074,
ATP12A isoform 2 (UniProt P54707),-0.027,0.062,0.052,-0.044,-0.043
BAP18 isoform 3 (UniProt Q8IXM2),,,,0.041,
AKAP8 (UniProt O43823),0.012,-0.03,0.105,-0.018,0.347 (active)
BAD (UniProt Q92934),-0.001,-0.042,-0.086,,0.032
AZI2 (UniProt Q9H6S1),0.034,,-0.047,0.136,
APOBEC3G (UniProt Q9HC16),0.089,,0.436,0.147,
AMD1 (UniProt P17707),-0.021,,0.168,-0.164,
AUNIP isoform 2 (UniProt Q9H7T9),,0.031,0.086,-0.001,-0.014
BAIAP2 isoform 4 (UniProt Q9UQB8),,0.029,,-0.206,0.151
ATAD3A isoform 2 (UniProt Q9NVI7),-0.019,-0.037,-0.052,0.08,0.054
AP2S1 (UniProt M0QZ21),,,,-0.014,
ADPRH (UniProt P54922),-0.035,,0.344,-0.121,
ADD3 isoform 2 (UniProt Q9UEY8),,-0.075,-0.038,0.007,0
ACSL6 isoform 1 (UniProt Q9UKU0),0.012,,0.29,-0.009,
APAF1 (UniProt O14727),,0.031,0.112,,0.055
ABCA4 (UniProt P78363),0.174,0.297,,0.03,-0.128
